# Measured values from PubChem BioAssay (NCATS).
# Results filed as inconclusive are left out. A call without a number means that no potency is given here. A number with no mark means an inactive call. Active and inactive are the calls of the source. Calls follow the shape of the dose curve; as a rule, active = well fitted curve in the direction sought with a large enough effect; inconclusive = small, poorly fitted or top-dose-only effect, or another doubt; inactive = no such curve, though single readings can be large; an effect the other way counts as inactive or inconclusive.
# Columns and labels:
# KB-3-1 = assay: Cytotoxic Profiling of Annotated Libraries Using Quantitative High-Throughput Screening (AID 1296008); settings: Five cell lines viability, CellTiter-Glo ATP luminescence, 48-72 h; max response: stronger effect = lower value; also: nearly all actives have a fitted effect of over 60% in size
# How it was run: (§1)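 Cells exposed to compounds for 48 or 72 hr at 37 degrees Celsius. Viability read as ATP-coupled luminescence with CellTiter-Glo after 10 min at room temperature.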
# NIH3T3 [1] = assay: as above; settings: Five cell lines viability, CellTiter-Glo ATP luminescence, 48-72 h; max response: stronger effect = lower value
# How it was run: as §1
# MCC-13 = assay: qHTS assay to identify novel small-molecules to repurpose for Merkel cell carcinoma treatment (AID 1296009); settings: MCC and control cell lines, CellTiter-Glo viability, 72 h; series mostly up to 46 µM; also: nearly all actives have a fitted effect of over 60% in size; also: potency is read from the fitted curve at half-maximal effect
# How it was run: (§2)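 Dose-response viability screen; 72 hr exposure at 37 degree celsius; CellTiter-Glo added, 10 min room temperature, luminescence read; RLUs scaled between no-cell and DMSO wells.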
# MCC-26 = assay: as above; settings: MCC and control cell lines, CellTiter-Glo viability, 72 h; series mostly up to 46 µM
# How it was run: as §2
# MKL-1 = assay: as above; settings: MCC and control cell lines, CellTiter-Glo viability, 72 h; series mostly up to 46 µM
# How it was run: as §2
# MKL-2 = assay: as above; settings: MCC and control cell lines, CellTiter-Glo viability, 72 h; series mostly up to 46 µM
# How it was run: as §2
# UISO = assay: as above; settings: MCC and control cell lines, CellTiter-Glo viability, 72 h; series mostly up to 46 µM
# How it was run: as §2
# WaGa = assay: as above; settings: MCC and control cell lines, CellTiter-Glo viability, 72 h; series mostly up to 46 µM
# How it was run: as §2
# C33A = assay: Primary qHTS to identify gynecologic anti-cancer compounds using libraries of approved drugs and bioactive compounds (AID 1345084); settings: Gynecologic cancer cell panel viability, ATPlite luminescence, 48 h; series mostly up to 57.5 µM; also: nearly all actives have a fitted effect of over 55% in size
# How it was run: (§3)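 48 h compound exposure at 37 C, 5% CO2; five-point qHTS. ATPlite luminescence readout of cell ATP.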
# CAOV3 = assay: as above; settings: Gynecologic cancer cell panel viability, ATPlite luminescence, 48 h; series mostly up to 57.5 µM
# How it was run: as §3
# CASKI = assay: as above; settings: Gynecologic cancer cell panel viability, ATPlite luminescence, 48 h; series mostly up to 57.5 µM
# How it was run: as §3
# Es-2 = assay: as above; settings: Gynecologic cancer cell panel viability, ATPlite luminescence, 48 h; series mostly up to 57.5 µM
# How it was run: as §3
# HeLa = assay: as above; settings: Gynecologic cancer cell panel viability, ATPlite luminescence, 48 h; series mostly up to 57.5 µM
# How it was run: as §3
# Hek293T [2] = assay: as above; settings: Gynecologic cancer cell panel viability, ATPlite luminescence, 48 h, control line for the selectivity index; series mostly up to 57.5 µM
# How it was run: as §3
# JEG-3 = assay: as above; settings: Gynecologic cancer cell panel viability, ATPlite luminescence, 48 h; series mostly up to 57.5 µM
# How it was run: as §3
# OV90 = assay: as above; settings: Gynecologic cancer cell panel viability, ATPlite luminescence, 48 h; series mostly up to 57.5 µM
# How it was run: as §3
# PA-1 = assay: as above; settings: Gynecologic cancer cell panel viability, ATPlite luminescence, 48 h; series mostly up to 57.5 µM
# How it was run: as §3
# HEK293T [3] = assay: qHTS assay to identify novel small-molecules to repurpose for Merkel cell carcinoma treatment (AID 1296009); settings: MCC and control cell lines, CellTiter-Glo viability, 72 h; at 44.8 µM (top of the series) unless noted; also: nearly all actives have a fitted effect of over 60% in size; also: potency is read from the fitted curve at half-maximal effect
# How it was run: as §2
# HACAT = assay: as above; settings: MCC and control cell lines, CellTiter-Glo viability, 72 h; at 44.8 µM (top of the series) unless noted
# How it was run: as §2
# NIH3T3 [4] = assay: as above; settings: MCC and control cell lines, CellTiter-Glo viability, 72 h; at 44.8 µM (top of the series)
# How it was run: as §2
compound,measurement,setting,value
COc1ccc(-c2cc(C(F)F)nn2-c2ccc(S(N)(=O)=O)cc2)cc1F,max response,KB-3-1,15.2%
same,max response,NIH3T3 [1],1.89%
same,Potency,MCC-13,inactive
same,Potency,MCC-26,inactive
same,Potency,MKL-1,inactive
same,Potency,MKL-2,inactive
same,Potency,UISO,inactive
same,Potency,WaGa,inactive
same,Potency,C33A,inactive
same,Potency,CAOV3,inactive
same,Potency,CASKI,inactive
same,Potency,Es-2,inactive
same,Potency,HeLa,inactive
same,Potency,Hek293T [2],inactive
same,Potency,JEG-3,inactive
same,Potency,OV90,inactive
same,Potency,PA-1,inactive
COc1ccc(CN(CCN(C)C)c2ncccn2)cc1,max response,KB-3-1,-2.44%
same,max response,NIH3T3 [1],-1.92%
same,outcome,HEK293T [3],inactive
same,Potency,MCC-13,inactive
same,Potency,MCC-26,inactive
same,Potency,MKL-1,inactive
same,Potency,MKL-2,inactive
same,Potency,UISO,inactive
same,Potency,WaGa,inactive
same,Potency,C33A,inactive
same,Potency,CAOV3,inactive
same,Potency,CASKI,inactive
same,Potency,Es-2,inactive
same,Potency,HeLa,inactive
same,Potency,Hek293T [2],inactive
same,Potency,JEG-3,inactive
same,Potency,OV90,inactive
same,Potency,PA-1,inactive
Cc1cc(CC(=O)O)c(C)n1-c1ccc(Cl)cc1,max response,KB-3-1,-2.45%
same,outcome,NIH3T3 [1],inactive
same,outcome,HACAT,inactive
same,Potency,MCC-13,inactive
same,Potency,MCC-26,inactive
same,Potency,MKL-1,inactive
same,outcome,NIH3T3 [4],inactive
same,Potency,UISO,inactive
same,Potency,WaGa,inactive
same,Potency,C33A,inactive
same,Potency,CAOV3,inactive
same,Potency,CASKI,inactive
same,Potency,Es-2,inactive
same,Potency,HeLa,inactive
same,Potency,JEG-3,inactive
same,Potency,OV90,inactive
same,Potency,PA-1,inactive
O=C(O)C(Cc1cc(I)c(O)c(I)c1)c1ccccc1 (configuration not stated),max response,KB-3-1,-19.5%
same,max response,NIH3T3 [1],-19.3%
same,Potency,MCC-13,inactive
same,Potency,MCC-26,inactive
same,Potency,MKL-1,inactive
same,Potency,MKL-2,inactive
same,Potency,UISO,inactive
same,Potency,WaGa,inactive
same,Potency,C33A,inactive
same,Potency,CAOV3,inactive
same,Potency,CASKI,inactive
same,Potency,Es-2,inactive
same,Potency,HeLa,inactive
same,Potency,Hek293T [2],inactive
same,Potency,JEG-3,inactive
same,Potency,OV90,inactive
CCN[C@@H]1C[C@H](N)[C@@H](OC2OC(CN)=CCC2N)[C@H](O)[C@H]1O[C@H]1OC[C@](C)(O)[C@H](NC)[C@H]1O (some centres not stated),max response,KB-3-1,17.1%
same,max response,NIH3T3 [1],-0.0944%
same,outcome,HEK293T [3],inactive [at 0.588 µM]
same,"activity change, negative = cytotoxicity",MCC-13,16.3% [at 0.597 µM]
same,"activity change, negative = cytotoxicity",MCC-26,2.75% [at 0.597 µM]
same,"activity change, negative = cytotoxicity",MKL-1,9.5% [at 0.597 µM]
same,"activity change, negative = cytotoxicity",MKL-2,2.5% [at 0.597 µM]
same,"activity change, negative = cytotoxicity",UISO,19.1% [at 0.597 µM]
same,"activity change, negative = cytotoxicity",WaGa,13.3% [at 0.597 µM]
same,"activity change, negative = cytotoxicity",C33A,4.69% [at 0.462 µM]
same,"activity change, negative = cytotoxicity",CAOV3,0% [at 0.462 µM]
same,"activity change, negative = cytotoxicity",CASKI,-0.808% [at 0.462 µM]
same,"activity change, negative = cytotoxicity",Es-2,9.29% [at 0.462 µM]
same,"activity change, negative = cytotoxicity",HeLa,15.4% [at 0.462 µM]
same,"activity change, negative = cytotoxicity",Hek293T [2],3.5% [at 0.462 µM]
same,"activity change, negative = cytotoxicity",JEG-3,13.2% [at 0.462 µM]
same,"activity change, negative = cytotoxicity",OV90,-4.98% [at 0.462 µM]
same,"activity change, negative = cytotoxicity",PA-1,0.807% [at 0.462 µM]
CCN(CC)CCOC(=O)C1(c2ccccc2)CCCC1,max response,KB-3-1,1.37%
same,max response,NIH3T3 [1],2.7%
same,outcome,HEK293T [3],inactive
same,Potency,MCC-13,inactive
same,Potency,MCC-26,inactive
same,Potency,MKL-1,inactive
same,Potency,MKL-2,inactive
same,Potency,UISO,inactive
same,Potency,WaGa,inactive
same,Potency,C33A,inactive
same,Potency,CAOV3,inactive
same,Potency,CASKI,inactive
same,Potency,Es-2,inactive
same,Potency,HeLa,inactive
same,Potency,Hek293T [2],inactive
same,Potency,JEG-3,inactive
same,Potency,PA-1,inactive
CCCCc1cc2ccccc2c(OCCN(C)C)n1,max response,KB-3-1,-3.23%
same,max response,NIH3T3 [1],-15.9%
same,outcome,HACAT,inactive
same,Potency,MCC-13,inactive
same,Potency,MCC-26,inactive
same,Potency,MKL-1,inactive
same,Potency,WaGa,21.1 µM (active)
same,Potency,C33A,inactive
same,Potency,CAOV3,inactive
same,Potency,Es-2,inactive
same,Potency,HeLa,inactive
same,Potency,Hek293T [2],inactive
same,Potency,JEG-3,inactive
same,Potency,PA-1,inactive
NCCNC(=O)c1ccc(Cl)cn1,max response,KB-3-1,-16.4%
same,max response,NIH3T3 [1],2.21%
same,outcome,HACAT,inactive
same,Potency,MCC-13,inactive
same,Potency,MCC-26,inactive
same,Potency,MKL-1,inactive
same,Potency,UISO,inactive
same,Potency,WaGa,inactive
same,Potency,C33A,inactive
same,Potency,CASKI,inactive
same,Potency,Es-2,inactive
same,Potency,HeLa,inactive
same,Potency,Hek293T [2],inactive
same,Potency,JEG-3,inactive
same,Potency,OV90,inactive
same,Potency,PA-1,inactive
O=C(O)CCNC(=O)c1ccccc1,max response,KB-3-1,-6.01%
same,max response,NIH3T3 [1],0.555%
same,outcome,HEK293T [3],inactive
same,Potency,MCC-13,inactive
same,Potency,MCC-26,inactive
same,Potency,MKL-1,inactive
same,Potency,MKL-2,inactive
same,Potency,UISO,inactive
same,Potency,WaGa,inactive
same,Potency,C33A,inactive
same,Potency,CASKI,inactive
same,Potency,Es-2,inactive
same,Potency,HeLa,inactive
same,Potency,Hek293T [2],inactive
same,Potency,JEG-3,inactive
same,Potency,OV90,inactive
same,Potency,PA-1,inactive
CCCCNC(=O)NS(=O)(=O)c1ccc(N)cc1,max response,KB-3-1,10%
same,max response,NIH3T3 [1],-1.55%
same,Potency,MCC-13,inactive
same,Potency,MCC-26,inactive
same,Potency,MKL-1,inactive
same,Potency,MKL-2,inactive
same,Potency,UISO,inactive
same,Potency,WaGa,inactive
same,Potency,C33A,inactive
same,Potency,CAOV3,inactive
same,Potency,CASKI,inactive
same,Potency,Es-2,inactive
same,Potency,HeLa,inactive
same,Potency,Hek293T [2],inactive
same,Potency,JEG-3,inactive
same,Potency,OV90,inactive
same,Potency,PA-1,inactive
OC[C@H]1O[C@@H]2O[C@H]3[C@H](O)[C@@H](O)[C@@H](O[C@H]4[C@H](O)[C@@H](O)[C@@H](O[C@H]5[C@H](O)[C@@H](O)[C@@H](O[C@H]6[C@H](O)[C@@H](O)[C@@H](O[C@H]7[C@H](O)[C@@H](O)[C@@H](O[C@H]8[C@H](O)[C@@H](O)[C@@H](O[C@H]1[C@H](O)[C@H]2O)O[C@@H]8CO)O[C@@H]7CO)O[C@@H]6CO)O[C@@H]5CO)O[C@@H]4CO)O[C@@H]3CO,max response,KB-3-1,3.96%
same,max response,NIH3T3 [1],-2.76%
same,outcome,HEK293T [3],inactive
same,Potency,MCC-13,inactive
same,Potency,MKL-1,inactive
same,Potency,MKL-2,inactive
same,Potency,UISO,inactive
same,Potency,WaGa,inactive
same,Potency,C33A,inactive
same,Potency,CAOV3,inactive
same,Potency,CASKI,inactive
same,Potency,Es-2,inactive
same,Potency,HeLa,inactive
same,Potency,Hek293T [2],inactive
same,Potency,JEG-3,inactive
same,Potency,OV90,inactive
same,Potency,PA-1,inactive
O=C(CCN1CCN2CCCC2C1)N1c2ccccc2Sc2ccc(Cl)cc21 (configuration not stated),max response,KB-3-1,7.31%
same,max response,NIH3T3 [1],3.25%
same,outcome,HACAT,inactive [at 17.4 µM]
same,Potency,MCC-13,inactive
same,Potency,MCC-26,inactive
same,Potency,MKL-1,inactive
same,Potency,UISO,inactive
same,Potency,WaGa,inactive
same,Potency,C33A,inactive
same,Potency,CASKI,inactive
same,Potency,Es-2,inactive
same,Potency,HeLa,inactive
same,Potency,Hek293T [2],inactive
same,Potency,JEG-3,inactive
same,Potency,OV90,inactive
same,Potency,PA-1,inactive
Cc1ccc(S(=O)(=O)NC(=O)NC2CCCC2)cc1,max response,KB-3-1,5.86%
same,max response,NIH3T3 [1],3.93%
same,Potency,MCC-13,inactive
same,Potency,MCC-26,inactive
same,Potency,MKL-1,inactive
same,Potency,MKL-2,inactive
same,Potency,UISO,inactive
same,Potency,WaGa,inactive
same,Potency,C33A,inactive
same,Potency,CAOV3,inactive
same,Potency,CASKI,inactive
same,Potency,Es-2,inactive
same,Potency,HeLa,inactive
same,Potency,Hek293T [2],inactive
same,Potency,JEG-3,inactive
same,Potency,OV90,inactive
same,Potency,PA-1,inactive
